Measured values published in article PMC4552634, “A New Set of Chemical Starting Points with Plasmodium falciparum Transmission-Blocking Potential for Antimalarial Drug Discovery” (PLoS ONE, 2015).
Where two headings read alike, the source gives them in different places. Among all 13,000 compounds or so, about 3,200 (25%) showed an effect of 50% or more. This is one part of the list.

Tested on: P. falciparum stage V gametocytes
Parameters: BacTiter-Glo ATP luminescence viability of purified stage V gametocytes in 384-well plates, per cent inhibition versus DMSO
Conditions: 48 h, 5 µM, inhibitor

SMILES	% Inhibition [%]	% Inhibition (% Inhibition) [%]
Cc1c(CNCCCNc2nc3cscc3[nH]2)sc(C(F)F)c1Br [TCMDC-141336]	21.93	–
Oc1cccc(-c2nc(-c3cccc(I)c3)c(-c3ccc(-c4nc(-c5cccc(O)c5)[nH]c4-c4cccc(I)c4)cc3)[nH]2)c1 [TCMDC-125665]	42.71	–
CN(C)CCNCc1ccc(-c2ccc3c(Nc4ccc(Oc5ccccc5)cc4)ccnc3c2)o1 [TCMDC-138399]	96.18	–
O=S(=O)(c1c(Cl)cc(Cl)cc1Cl)N1CCCCC(c2ccc(C(F)(F)F)cc2)=N1 [TCMDC-134541]	71.02	–
Cc1[nH]c(C)c(-c2ccc(OCc3cc(C(F)(F)F)cc(C(F)(F)F)c3)nc2)c(=O)c1Br [TCMDC-135815]	65.31	–
Cc1nc(C)c(-c2ccc(Oc3ccc(OC(F)(F)F)cc3)cc2)c(OC(=O)c2ccccc2)c1Cl [TCMDC-137380]	76.96	–
Cc1c(F)cc(C(=O)NC2CC2)cc1-c1ccc2c(cnn2S(=O)(=O)c2cccs2)c1 [TCMDC-135215]	-11.35	–
O=C(/C=C/c1ccc(F)c(Br)c1)NCCCCCN1CCC(c2c[nH]c3ccccc23)CC1 [TCMDC-139235]	-23.07	–
CC(C)(C)c1ccc(NC(=O)c2ccc(CN3CCCN(CC4CCCCC4)CC3)cc2)cc1 [TCMDC-136428]	-70.52	–
CCCC(C(=O)OCCN(CC)CC)(c1ccc(Cl)cc1)c1ccc(Cl)cc1 [TCMDC-141994]	16.96	–
CC(C)CCNCC(O)Cn1c2ccc(Cl)cc2c2cc(Cl)ccc21 (centres unmarked) [TCMDC-125673]	69.1	–
CN(C)c1ccc(-c2csc(C(=O)NC3CCCCN(CCC(C)(C)C)C3)c2)cc1 (centres unmarked) [TCMDC-134487]	-62.75	–
Cc1ccc(NC(=O)NC2CCN(CCCCCNC(=O)/C=C/c3ccc(Cl)c(Cl)c3)CC2)cc1C [TCMDC-135708]	-56.47	–
Cc1cccc(C(=O)Nc2ccnc(N3CCC(N(C)Cc4ccc(C#N)cc4)CC3)c2)c1 [TCMDC-134977]	5.364	–
Cc1ccc(NC(=S)N2CCCN(CCCCCNC(=O)/C=C/c3ccc(Cl)c(Cl)c3)CC2)cc1Cl [TCMDC-135895]	-0.4693	–
Nc1nccc2ccc(-c3cccc4ncccc34)cc12 [TCMDC-133424]	95.32	–
CC(C)CCN1CCC(Oc2ccc(NC(=O)c3ccc(F)cc3)cc2Cl)CC1 [TCMDC-133978]	33.54	–
COc1ccccc1N1CCN(Cc2cc(C(C)C)c(C)cc2O)CC1 [TCMDC-124541]	-1.392	–
FC(F)(F)COc1c(CNCCCCCCNCc2ccc3ccccc3c2OCC(F)(F)F)ccc2ccccc12 [TCMDC-137833]	67.85	–
Cn1nccc1C(=O)NCCNCc1ccc(-c2ccc(-c3nc4cc(C(F)(F)F)ccc4[nH]3)s2)cc1.O=C(O)C(F)(F)F [TCMDC-133018]	-29.18	–
O=C(O)C(F)(F)F.OCC1CCN(Cc2cccc(-c3ccc(-c4nc5cc(C(F)(F)F)ccc5[nH]4)s3)c2)CC1 [TCMDC-133126]	5.885	–
CCN1CCN(CC(O)CNC(=O)Nc2ccc(Cl)cc2)CC1 (centres unmarked) [TCMDC-134634]	26.07	–
Cc1cc(CN2CCC(N3CC(c4ccccc4)(c4ccccc4)OC3=O)C2)ccc1O (stereo not drawn) [TCMDC-136072]	-30.84	–

SMILES	% Inhibition [%]	% Inhibition (% Inhibition) [%]
COc1ccc(NC(=O)Nc2ccc(-c3ccccc3)cc2)cc1Cn1cnc(N2CCCNCC2)cc1=O [TCMDC-134316]	22.91	–
CCCCNS(=O)(=O)c1ccc(NC(=O)c2cc([N+](=O)[O-])ccc2Cl)cc1 [TCMDC-124345]	83.43	–
Cc1cc(N[C@@H](Cc2ccccc2)C(=O)NCc2cccc(F)c2)nc(NCCOc2ccccc2)n1 [TCMDC-134756]	40.03	–
NC1CCN(CCNCc2cccc(-c3ccc(-c4nc5ccc(F)cc5[nH]4)cc3)c2)C1 (stereo not drawn) [TCMDC-133857]	75.97	–
CC(Cc1ccc(OCc2ccccc2)cc1)Nc1nc2ccccc2c(=O)[nH]1 (centres unmarked) [TCMDC-131532]	-11.7	–
Oc1ccc(Cl)cc1CN1CCC2(CCCN(CC3CCC3)C2)C1 (stereo not drawn) [TCMDC-124637]	-23.05	–
CCN(CC)C(=O)C(=O)c1c[nH]c2ccc(Cl)cc12 [TCMDC-131976]	21.68	–
CN(C)c1ccc(-c2cscc2C(=O)NC2CCCN(Cc3cccnc3)C2)cc1 (centres unmarked) [TCMDC-134489]	34.49	–
COc1ccc2ncc(C#N)c(CCN3CCC(NCc4ccc5c(c4)OCCO5)CC3)c2c1 [TCMDC-135664]	6.84	–
Cc1cc(CNCC2CCC(CNCCCc3ccccc3)CC2)ccc1O (centres unmarked) [TCMDC-140409]	40.71	–
c1ccc(CCNCc2ccc(-c3cccc(CNc4ccc5ncccc5c4)c3)cc2)cc1 [TCMDC-140720]	4.928	–
O=C(Nc1cccc(OCc2ccccc2)c1)c1ccc(CN2CCC(Cc3ccccc3)CC2)cc1 [TCMDC-136885]	-23.99	–
CC(C)(CNCc1cccc(Oc2cccc(C(F)(F)F)c2)c1)c1nc(-c2ccc(Cl)c(O)c2)c(-c2ccnc(N)n2)[nH]1 [TCMDC-141166]	55.63	–
CCN(CC)CCCC(C)Nc1c2cc(OC)ccc2nc2cc(Cl)c([N+](=O)[O-])cc12 (centres unmarked) [TCMDC-138329]	-1.262	–
CC(C)(C)c1ccc(CN2CCC(CNC(=O)c3cc(-c4cccc(F)c4)cs3)C2)cc1 (centres unmarked) [TCMDC-134444]	110.8	–
Cc1ccc(C)c2c1[nH]c1ccc(C3=NCCN3)cc12 [TCMDC-137683]	24.52	–
COc1ccc(CNCCCCCNCc2ccc(Cl)c(Cl)c2)cc1Cl [TCMDC-140365]	23.3	–
Cc1cc(CNCCCCCNCc2cccc([N+](=O)[O-])c2)ccc1O [TCMDC-140410]	42.39	–
Cc1cc(C)c(C)c(S(=O)(=O)N2CCCCC(c3ccc(F)c(F)c3)=N2)c1C [TCMDC-135419]	-64.55	–
CN(c1cc(NC(=O)c2ccc(F)cc2)ccn1)C1CCN(Cc2ccc(C#N)cc2)CC1 [TCMDC-134979]	11.6	–
COc1cccc2c(NCc3ccccc3)nc(NCCCN3CCCCC3C)nc12 (centres unmarked) [TCMDC-137782]	79.04	–
CCCCN1CC[C@@H](CCC(O)c2cc(OCCC)nc3ccc(OC)cc23)[C@@H](CC)C1 (some centres unmarked) [TCMDC-131499]	36.19	–
NC1=NC(c2ccccc2)(c2ccccc2)C(=O)N1CC1CCC1 [TCMDC-136775]	2.608	–

SMILES	% Inhibition [%]	% Inhibition (% Inhibition) [%]
CC(=O)Nc1cccc(C(=O)Nc2ccc(-c3cccc(-c4nc5c(C)cccc5[nH]4)c3)cc2)c1 [TCMDC-132141]	-0.1401	–
Cc1ccc(C(=O)Nc2ccc(OC3CCN(CCC(C)C)C3)c(Cl)c2)cc1 (stereo not drawn) [TCMDC-133983]	31.29	–
O=C(N[C@H](CC1CCCCC1)C(=O)NC1CCCc2ccccc21)c1ccc(O)c(-c2cccc([N+](=O)[O-])c2)c1 (some centres unmarked) [TCMDC-140799]	21.9	–
Cc1cccc(C(=O)Nc2ccnc(N(C)C3CCN(Cc4cccc(O)c4)CC3)c2)c1 [TCMDC-134964]	-19.45	–
CCCCCCCc1c(C)[nH]c2ccc(F)cc2c1=O [TCMDC-137269]	73.68	–
CCOc1cc(C(=O)NC2CCN(Cc3ccccc3)CC2)ccc1-c1nc2cc(Cl)c(F)cc2[nH]1 [TCMDC-140096]	-27.97	–
COc1ccc2nccc(N3CCC(NCc4ccc5c(n4)NC(=O)CS5)CC3)c2n1 [TCMDC-134652]	3.663	–
Cc1ccc(N2CCN(C(=O)c3cccc(-c4cncc5nc(-c6ccco6)n(C)c45)c3)CC2)nc1 [TCMDC-134992]	-10.32	–
COc1cccc(NC(=O)Nc2ccc(-c3oc(C(=O)NCC(c4ccccc4)N(C)C)cc3-c3ccncc3)cc2)c1 (centres unmarked) [TCMDC-135783]	-10.27	–
COc1ccc(C2NCCc3c2[nH]c2ccccc32)cc1CN1CCN(c2ccc(F)cc2)CC1 (centres unmarked) [TCMDC-124340]	-3.324	–
Cc1c(C)c2c(c(C)c1O)CC[C@@](C)(C(=O)N1CCC(CCN3CCC(c4c[nH]c5ccccc45)CC3)CC1)O2 [TCMDC-139898]	69.88	–
COc1cc(NC(=O)N2CCc3ccc(OCCN(C(C)C)C(C)C)cc32)cc(C(F)(F)F)c1 [TCMDC-140251]	48.14	–
CCNc1cc(C(=O)N[C@@H](Cc2cccc(F)c2)[C@H](O)CNC(C)CCCC(C)C)cc(N2CCCCS2(=O)=O)c1 (stereo partly drawn) [TCMDC-135307]	42.64	–
COC(=O)/C=C/c1ccc(CC(C)NCC(O)c2cccc(C(F)(F)F)c2)cc1 (centres unmarked) [TCMDC-131448]	–	-0.1444
CCOC(=O)CC[C@H](NC(=O)c1ccc(NS(=O)(=O)c2ccc(-c3cnc(N)[nH]c3=O)cc2)cc1)C(=O)OCC [TCMDC-137679]	3.183	–
COCCOC(=O)C(=O)c1c(-c2ccccc2)c(-c2ccc(OC)c(OC)c2)c2c3cc(OC)c(OC)cc3ccn12 [TCMDC-125087]	52.27	–
CC1(C)N=C(N)N=C(N)N1c1cccc(Cl)c1 [TCMDC-123960]	45.27	–
COc1ccc(CNCc2ccccc2)cc1-c1cccc(S(=O)(=O)NCCN2CCCC2)c1 [TCMDC-132268]	57.83	–
O=C(N[C@H]1CCN(Cc2ccc(OCCN3CCNCC3)c3ccccc23)C1)c1ccc(Cl)c(Cl)c1 [TCMDC-140269]	83.44	–
CS(=O)(=O)Nc1ccc2[nH]cc(C3CCN(CC4CCC(NC(=O)/C=C/c5ccccc5Cl)CC4)CC3)c2c1 (centres unmarked) [TCMDC-139887]	39.39	–
O=C(Nc1ccc(-c2ccccc2)c(OCCN2CCNCC2)c1)c1ccc(-c2ccc(Cl)cc2)cc1 [TCMDC-138818]	100.4	–
O=C(NCc1ccc(F)cc1)c1ccc(N2CCN(c3ccncc3)CC2)cn1 [TCMDC-135157]	0.3973	–
